# In PubChem BioAssay (EPA / NIEHS):
# More than one record can exist for a structure, and the calls need not agree. Active and inactive are the calls of the source. Rule for the calls: active = hit-call score of the fitted dose curve at least 0.9, where 1 is the maximum; inactive = score below 0.9.
# Tests used:
# [1] = APR_HepG2_P-H2AX_72hr: Apredica 72-hour HepG2 Assay for H2AX Phosphorylation (AID 2282916); conditions: imaging, actives raise or lower the signal;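 note: phospho-histone H2A.x immunostain intensity per cell marking DNA damage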
# In short: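 HepG2 cells treated 72 h at 0.39–200 uM, 0.5% DMSO final, duplicates. Formaldehyde-fixed, Triton-permeabilised, immunostained for phospho-H2A.x with Hoechst; fluorescence imaged at 20x, bidirectional fit versus DMSO.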
# [2] = APR_HepG2_MitoMembPot_72hr: Apredica 72-hour HepG2 Assay for Mitochondrial Membrane Potential (AID 2282917); conditions: imaging, actives raise or lower the signal
# In short: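 HepG2 cells exposed 72 h to compounds at 0.39–200 uM (0.5% v/v DMSO, duplicates); MitoTracker Red CMXRos 250 nM loaded 30 min before 3.7% formaldehyde fixation, imaged by HCS fluorescence. Bidirectional fit versus DMSO.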
# [3] = APR_HepG2_MitoticArrest_72hr: Apredica 72-hour HepG2 Assay for Mitotic Arrest (AID 2282918); conditions: high-content imaging, actives raise or lower the signal
# In short: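 HepG2, 72 hr exposure, 0.39–200 uM in duplicate, 0.5% v/v DMSO final. Formaldehyde-fixed, Triton-permeabilized, anti-phospho-histone H3/FITC plus Hoechst. ArrayScan imaging at 20x; curves fit bidirectionally against DMSO baseline.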
# [4] = APR_HepG2_MicrotubuleCSK_72hr: Apredica 72-hour HepG2 Assay for Microtubule CSK Stabilty (AID 2282919); conditions: HepG2 microtubule cytoskeleton, high-content imaging, actives raise or lower the signal
# In short: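 HepG2 human liver cells were dosed for 72 h at ten concentrations from 0.39 to 200 uM in duplicate (0.5% v/v DMSO final). Fixed, permeabilized cells were immunostained for alpha-tubulin (Cy5) with a Hoechst counterstain and imaged at 20x.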
# [5] = APR_HepG2_P-H2AX_24hr: Apredica 24-hour HepG2 Assay for H2AX Phosphorylation (AID 2282920); conditions: high-content imaging, actives raise or lower the signal
# In short: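 HCS fluorescence imaging of phospho-H2A.x immunostain (with Hoechst 33342 nuclear counterstain) in HepG2 after 24 hr compound exposure; 10 concentrations, 0.39–200 uM, duplicate wells, 0.5% v/v DMSO. Gain or loss of signal fitted relative to DMSO baseline.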
# [6] = APR_HepG2_StressKinase_24hr: Apredica 24-hour HepG2 Assay for Stress Kinase (AID 2282922); conditions: HepG2 stress kinase (phospho-c-Jun) imaging, actives raise or lower the signal
# In short: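 HepG2 cells exposed 24 hr to compound at 0.39–200 uM (10 concentrations, duplicate), 0.5% v/v DMSO final. Fixed in 3.7% formaldehyde, permeabilized with Triton X-100, immunolabeled for phospho-c-Jun with Hoechst 33342; HCS fluorescence imaging, bidirectional fit versus DMSO.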
# [7] = APR_HepG2_p53Act_72hr: Apredica 72-hour HepG2 Assay for p53 Activation (AID 2282923); conditions: high-content imaging, actives raise or lower the signal;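 note: average cellular p53 protein immunofluorescence intensity in HepG2 cells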
# In short: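 HepG2 cells exposed 72 h to 0.39–200 uM in 0.5% DMSO, duplicates. Fixed, permeabilized cells immunostained for p53 (Cy5) with Hoechst; imaged at 20x, fluorescence analyzed bidirectionally against DMSO.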
# [8] = APR_HepG2_MitoMass_72hr: Apredica 72-hour HepG2 Assay for Mitochondrial Mass (AID 2282924); conditions: high-content imaging, actives raise or lower the signal;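 note: MitoTracker Red CMXRos stain intensity per cell imaged as mitochondrial mass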
# In short: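 HepG2 cells were exposed for 72 hr to compounds at 0.39–200 uM (ten concentrations, duplicate, 0.5% v/v DMSO final). Live cells were stained with 250 nM MitoTracker Red CMXRos for 30 min, then fixed in 3.7% formaldehyde and imaged by HCS fluorescence.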
# [9] = APR_HepG2_NuclearSize_72hr: Apredica 72-hour HepG2 Assay for Nuclear Size (AID 2282925); conditions: high-content imaging, actives raise or lower the signal
# In short: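 HepG2 cells were exposed to compounds at ten concentrations from 0.39 to 200 uM (duplicate, 0.5% DMSO final) for 72 hr. After fixation in 3.7% formaldehyde, nuclei were stained with Hoechst 33342 (2 ug/mL) and imaged at 20x.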
# [10] = ATG_CRE_CIS: Attagene CIS-FACTORIAL HepG2 Assay for human cAMP Responsive Element (CRE) binding protein 3 (AID 2282926); conditions: HepG2 CRE cis-reporter, Attagene multiplexed mRNA; actives raise or lower the signal
# In short: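 Endogenous CRE-binding activity in HepG2 is reported through a cis-regulated transfected reporter. Following a day of exposure, mRNA levels are determined by reverse transcription PCR and fluorescent fragment analysis; fits run in both directions versus DMSO.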
# [11] = molecular target: CCAAT/enhancer-binding protein beta (Homo sapiens) (UniProt P17676); assay: ATG_C_EBP_CIS: Attagene CIS-FACTORIAL HepG2 Assay for human CCAAT/Enhancer Binding Protein (C/EBP) beta (AID 2282927); conditions: HepG2 Attagene cis-factorial transcription factor reporter; actives raise or lower the signal
# In short: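 Following a 24 h incubation with test chemical, transfected HepG2 cells yielded RNA whose reporter transcripts were quantified by RT-PCR and fluorescent capillary electrophoresis, with DMSO serving as baseline for bidirectional fitting.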
# [12] = ATG_CMV_CIS: Attagene CIS-FACTORIAL HepG2 Assay for human CMV (Internal Marker) (AID 2282928); conditions: HepG2 CMV promoter reporter, transcription factor profiling; actives raise or lower the signal;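 note: endpoint acts as a background internal control marker rather than a target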
# In short: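 CMV internal-marker background readout in transiently transfected HepG2 cells bearing cis-regulated reporter units. Reporter mRNA is measured 24 h after dosing by RT-PCR and capillary electrophoresis, with bidirectional fitting against DMSO.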
# [13] = ATG_DR4_LXR_CIS: Attagene CIS-FACTORIAL HepG2 Assay for human Liver X Receptor (LXR), DR4 submotif (AID 2282929); conditions: HepG2 Attagene DR4 cis-reporter, mRNA transcription; actives raise or lower the signal
# In short: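 Readout: reporter transcript fluorescence after RT-PCR and capillary electrophoresis, fitted bidirectionally against DMSO controls. Human HepG2 liver cells carried transiently transfected multiplexed reporter constructs; endogenous transcription factor activity measured 24 h post-dosing.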
# [14] = ATG_AP_1_CIS: Attagene CIS-FACTORIAL HepG2 Assay for human Activator Protein 1 (AP-1) (AID 2282931); conditions: HepG2 Attagene cis-factorial AP-1 reporter mRNA; actives raise or lower the signal
# In short: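 Reporter transcripts were measured 24 h after dosing by RT-PCR and capillary electrophoresis of fluorescent fragments. Cells: HepG2 carrying transfected cis-regulated reporter constructs reading endogenous factor activity. Gain or loss fitted against DMSO.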
# [15] = ATG_AP_2_CIS: Attagene CIS-FACTORIAL HepG2 Assay for human Activator Protein 2 (AP-2) (AID 2282932); conditions: HepG2 AP-2 cis-reporter, Attagene transcription factor profiling; actives raise or lower the signal
# In short: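 Bidirectional curve fitting against DMSO was applied to reporter mRNA signals from HepG2 cells 24 h after dosing. Cis-promoter reporter units, transiently transfected, were read by RT-PCR plus capillary electrophoresis.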
# [16] = ATG_BRE_CIS: Attagene CIS-FACTORIAL HepG2 Assay for human Bone Morphogenetic Protein (BMP) Response Element (BRE) (AID 2282933); conditions: HepG2 BMP response element reporter, Attagene transcription factor profiling; actives raise or lower the signal
# In short: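 A HepG2 multiplex reporter system measured inducible reporter mRNA 24 h post-dosing. Detection: RT-PCR, 6-FAM primer extension, HpaI digestion, capillary electrophoresis. Activity fitted bidirectionally relative to DMSO.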
# [17] = molecular target: Transcription factor E2F1 (Homo sapiens) (UniProt Q01094); assay: ATG_E2F_CIS: Attagene CIS-FACTORIAL HepG2 Assay for human E2F Transcription Factor 1 (AID 2282935); conditions: HepG2 Attagene cis-reporter, E2F reporter RNA transcripts; actives raise or lower the signal
# In short: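 Multiplexed cis-reporter assay: HepG2, transient transfection, 24 h dosing, mRNA quantitation by labeled RT-PCR and CE.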
# [18] = APR_HepG2_StressKinase_72hr: Apredica 72-hour HepG2 Assay for Stress Kinase (AID 2282921); conditions: HepG2 stress kinase (phospho-c-Jun) imaging, actives raise or lower the signal
# In short: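 HepG2 cells treated 72 hr with 0.39–200 uM compound, 0.5% v/v DMSO, duplicate wells. After formaldehyde fixation and Triton permeabilization, stained with anti-phospho-c-Jun (1:500) and Cy3 secondary, imaged at 20x. Fitted in both directions against DMSO.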
# [19] = molecular target: Retinoic acid receptor alpha (Homo sapiens) (UniProt P10276); assay: ATG_DR5_RAR_CIS: Attagene CIS-FACTORIAL HepG2 Assay for human Retinoic Acid Receptor Alpha (RARE), DR5 submotif (AID 2282934); conditions: HepG2 Attagene cis-factorial RARE DR5 reporter, mRNA; actives raise or lower the signal;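 for AC50: reporter responds to endogenous RAR alpha beta and gamma in HepG2 not RARA alone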
# In short: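 Endpoint fitted in both directions relative to DMSO as negative control. It reflects DR5 cis-element reporter mRNA induction in transiently transfected HepG2 cells, measured 24 h after dosing through RT-PCR and fluorescent capillary electrophoresis.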
# [20] = molecular target: Aryl hydrocarbon receptor (Homo sapiens) (UniProt P35869); assay: ATG_Ahr_CIS: Attagene CIS-FACTORIAL HepG2 Assay for human Aryl Hydrocarbon Receptor (Ahr) (AID 2282930); conditions: HepG2 AhR cis-factorial reporter transcription; actives raise or lower the signal
# In short: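 Values derive from bidirectional fitting against DMSO negative control. Underlying signal: cis-element reporter mRNA in transiently transfected HepG2, harvested 24 h post-dose and measured by RT-PCR plus capillary electrophoresis.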
# Sequence of Retinoic acid receptor alpha (Homo sapiens) (P10276 whole entry, looked up): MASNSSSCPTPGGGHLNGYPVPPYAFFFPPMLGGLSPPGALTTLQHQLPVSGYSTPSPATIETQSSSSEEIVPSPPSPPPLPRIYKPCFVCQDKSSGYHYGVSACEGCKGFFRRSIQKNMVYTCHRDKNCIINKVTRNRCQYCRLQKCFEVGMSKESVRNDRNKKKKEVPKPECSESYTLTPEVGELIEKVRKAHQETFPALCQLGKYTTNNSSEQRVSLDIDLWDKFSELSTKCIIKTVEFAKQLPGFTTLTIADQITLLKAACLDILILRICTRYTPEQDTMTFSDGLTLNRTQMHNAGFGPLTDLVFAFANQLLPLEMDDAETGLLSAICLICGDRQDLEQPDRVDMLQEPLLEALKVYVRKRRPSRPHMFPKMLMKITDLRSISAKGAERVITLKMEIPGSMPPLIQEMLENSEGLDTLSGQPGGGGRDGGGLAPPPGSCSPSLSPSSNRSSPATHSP
# Sequence of Transcription factor E2F1 (Homo sapiens) (Q01094 whole entry, looked up): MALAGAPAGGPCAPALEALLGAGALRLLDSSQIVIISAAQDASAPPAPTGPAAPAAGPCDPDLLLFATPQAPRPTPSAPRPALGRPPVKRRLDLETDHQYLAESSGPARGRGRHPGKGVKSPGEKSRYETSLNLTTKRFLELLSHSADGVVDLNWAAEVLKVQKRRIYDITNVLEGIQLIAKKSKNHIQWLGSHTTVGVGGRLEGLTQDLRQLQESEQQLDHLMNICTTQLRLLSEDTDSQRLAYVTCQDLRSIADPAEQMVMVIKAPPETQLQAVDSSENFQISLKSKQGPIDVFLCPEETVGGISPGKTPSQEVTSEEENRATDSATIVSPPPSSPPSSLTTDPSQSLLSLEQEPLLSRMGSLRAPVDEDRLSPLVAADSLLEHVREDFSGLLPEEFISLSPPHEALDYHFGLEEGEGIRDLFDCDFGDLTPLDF
# Sequence of CCAAT/enhancer-binding protein beta (Homo sapiens) (P17676 whole entry, looked up): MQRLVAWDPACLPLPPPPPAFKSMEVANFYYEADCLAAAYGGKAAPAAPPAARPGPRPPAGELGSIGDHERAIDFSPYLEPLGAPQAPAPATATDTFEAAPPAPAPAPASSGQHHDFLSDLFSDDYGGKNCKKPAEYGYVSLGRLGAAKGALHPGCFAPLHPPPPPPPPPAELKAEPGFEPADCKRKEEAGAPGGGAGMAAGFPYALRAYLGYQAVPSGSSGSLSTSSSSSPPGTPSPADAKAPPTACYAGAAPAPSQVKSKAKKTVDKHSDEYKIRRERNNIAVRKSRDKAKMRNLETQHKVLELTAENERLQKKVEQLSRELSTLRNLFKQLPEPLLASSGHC
# Sequence of Aryl hydrocarbon receptor (Homo sapiens) (P35869 whole entry, looked up): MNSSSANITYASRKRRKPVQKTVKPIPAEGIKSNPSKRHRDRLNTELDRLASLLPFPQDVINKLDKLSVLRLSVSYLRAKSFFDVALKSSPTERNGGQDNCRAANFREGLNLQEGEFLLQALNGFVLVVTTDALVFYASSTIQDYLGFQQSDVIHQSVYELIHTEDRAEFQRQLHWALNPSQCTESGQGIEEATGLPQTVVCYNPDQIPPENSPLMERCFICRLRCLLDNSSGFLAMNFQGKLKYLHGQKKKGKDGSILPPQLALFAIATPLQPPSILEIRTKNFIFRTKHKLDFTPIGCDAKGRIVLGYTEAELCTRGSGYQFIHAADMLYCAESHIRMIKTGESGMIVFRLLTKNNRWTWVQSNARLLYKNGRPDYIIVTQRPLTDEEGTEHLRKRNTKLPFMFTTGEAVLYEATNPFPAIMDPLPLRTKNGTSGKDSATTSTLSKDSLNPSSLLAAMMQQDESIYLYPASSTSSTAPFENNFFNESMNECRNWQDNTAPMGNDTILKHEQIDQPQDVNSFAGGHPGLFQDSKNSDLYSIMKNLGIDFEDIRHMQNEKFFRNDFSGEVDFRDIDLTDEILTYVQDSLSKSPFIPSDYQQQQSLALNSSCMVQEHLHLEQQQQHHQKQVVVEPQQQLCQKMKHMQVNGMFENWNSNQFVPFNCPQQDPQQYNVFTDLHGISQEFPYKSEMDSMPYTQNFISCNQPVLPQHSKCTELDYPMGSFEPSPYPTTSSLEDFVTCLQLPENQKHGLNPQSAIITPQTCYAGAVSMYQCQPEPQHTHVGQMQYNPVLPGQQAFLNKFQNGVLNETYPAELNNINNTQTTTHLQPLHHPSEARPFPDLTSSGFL
structure (smiles),measurement,setting,value
CCOP(=S)(OCC)SCSC(C)(C)C,outcome,[1],inactive
same,outcome,[2],inactive
same,outcome,[3],inactive
same,outcome,[4],inactive
same,outcome,[5],inactive
same,outcome,[6],inactive
same,outcome,[7],inactive
same,outcome,[8],inactive
same,outcome,[9],inactive
same,outcome,[10],inactive
same,outcome,[11],inactive
same,outcome,[12],inactive
same,AC50,[13],10.6 µM (active)
same,outcome,[13],inactive
same,outcome,[14],inactive
same,outcome,[15],inactive
same,outcome,[16],inactive
same,outcome,[17],inactive
Cc1cc(-c2ccc(N)c(C)c2)ccc1N,outcome,[2],inactive
same,outcome,[3],inactive
same,outcome,[4],inactive
same,outcome,[5],inactive
same,outcome,[18],inactive
same,outcome,[6],inactive
same,outcome,[7],inactive
same,outcome,[8],inactive
same,outcome,[9],inactive
same,outcome,[10],inactive
same,outcome,[11],inactive
same,AC50,[12],60.2 µM (active)
same,outcome,[12],inactive
same,outcome,[13],inactive
same,outcome,[14],inactive
same,outcome,[15],inactive
same,outcome,[16],inactive
same,outcome,[19],inactive
same,outcome,[17],inactive
COc1ccc(O)c(C(C)(C)C)c1,outcome,[2],inactive
same,outcome,[3],inactive
same,outcome,[4],inactive
same,outcome,[5],inactive
same,outcome,[18],inactive
same,outcome,[6],inactive
same,outcome,[7],inactive
same,outcome,[8],inactive
same,outcome,[9],inactive
same,AC50,[10],100 µM (active)
same,AC50,[11],100 µM (active)
same,AC50,[12],83.1 µM (active)
same,outcome,[13],inactive
same,outcome,[20],inactive
same,AC50,[14],55.5 µM (active)
same,outcome,[15],inactive
same,outcome,[16],inactive
same,outcome,[19],inactive
same,outcome,[17],inactive
O=S(=O)(O)C(F)(F)C(F)(F)C(F)(F)C(F)(F)C(F)(F)C(F)(F)F,outcome,[1],inactive
same,outcome,[2],inactive
same,outcome,[3],inactive
same,outcome,[4],inactive
same,outcome,[5],inactive
same,outcome,[6],inactive
same,outcome,[7],inactive
same,outcome,[8],inactive
same,outcome,[9],inactive
same,outcome,[10],inactive
same,outcome,[11],inactive
same,outcome,[12],inactive
same,outcome,[13],inactive
same,AC50,[14],117 µM (active)
same,outcome,[14],inactive
same,outcome,[15],inactive
same,outcome,[16],inactive
same,outcome,[17],inactive
C=CC(N)=O,outcome,[1],inactive
same,outcome,[2],inactive
same,outcome,[3],inactive
same,outcome,[4],inactive
same,outcome,[5],inactive
same,outcome,[18],inactive
same,outcome,[6],inactive
same,outcome,[7],inactive
same,outcome,[8],inactive
same,outcome,[9],inactive
same,outcome,[10],inactive
same,outcome,[11],inactive
same,outcome,[12],inactive
same,AC50,[13],47.6 µM (active)
same,outcome,[14],inactive
same,outcome,[15],inactive
same,outcome,[16],inactive
same,outcome,[19],inactive
same,outcome,[17],inactive
ClC1=C(Cl)[C@]2(Cl)[C@@H]3[C@@H](Cl)[C@H]4O[C@H]4[C@@H]3C1(Cl)C2(Cl)Cl,AC50,[1],48.2 µM (active)
same,outcome,[2],inactive
same,AC50,[3],51.6 µM (active)
same,outcome,[4],inactive
same,AC50,[5],62.3 µM (active)
same,outcome,[6],inactive
same,AC50,[7],54.5 µM (active)
same,outcome,[8],inactive
same,outcome,[9],inactive
same,outcome,[10],inactive
same,outcome,[11],inactive
same,AC50,[12],33.7 µM (active)
same,AC50,[13],8.22 µM (active)
same,outcome,[20],inactive
same,AC50,[14],35.9 µM (active)
same,outcome,[15],inactive
same,outcome,[16],inactive
same,AC50,[19],3.4 µM (active)
same,outcome,[17],inactive
